assay: E. coli DRC41 culture turbidity changes, primary screen, E. coli filamentation inducer project, strain DRC41, OD650, 48 h (AID 1152);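 further: E. coli MC1000 strain DRC41 lacking acrAB efflux pump and sulA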; settings: E. coli DRC41 (acrAB sulA), higher = more signal, called active from +8 up or from −8 down

z-score, inactive:
COCCOC(=O)N1C(=O)[C@@]2(c3ccccc31)[C@H](c1ccc(OCCO)cc1)N1[C@H](c3ccccc3)[C@H](c3ccccc3)OC(=O)[C@H]1[C@@H]2C(=O)N1CCCCCCC1 -0.906
CCCCCN1CC=CC23O[C@@H]4/C=C\CCC(C)OC(=O)C4[C@H]2C(=O)N(CCCCCCO)[C@@H]3C1=O (some centres undefined) 1.6
COCCOC(=O)N1C(=O)[C@@]2(c3ccccc31)[C@H](c1ccccc1OCCO)N1[C@H](c3ccccc3)[C@H](c3ccccc3)OC(=O)[C@H]1[C@@H]2C(=O)N1CCCCCCC1 -0.553
C=C[C@@H](OC)[C@H](OC(=O)Nc1ccc(SC)cc1)c1ccc(OCCO)cc1 -3.28
COC(=O)[C@@]1(Cc2ccc(F)cc2)[C@H]2c3cc(C(=O)N(C)C)n(Cc4c(CO)[nH]cc(C)c4=O)c3C[C@H]2CN1C(=O)c1ccccc1 -1.35
Cc1ccccc1C(O)C1C=CC2C(=O)N(c3ccccc3)C(=O)C2N1Nc1ccc([N+](=O)[O-])cc1 (centres undefined) -0.467
COc1cc(NN2C(C(O)c3cc(OC)c(OC)c(OC)c3)C=CC3C(=O)N(c4ccccc4)C(=O)C32)cc(OC)c1OC (centres undefined) -1.78
C=CCC(OC(C)=O)[C@@H]1[C@@H](N(Cc2cccc3ccccc23)C(=O)c2cccc3ccccc23)c2cc(OCCCO)ccc2N1C(=O)c1ccc2ccccc2c1 (some centres undefined) 0.0047
COC(=O)[C@@]1(Cc2ccccc2)[C@H]2c3cc(C(=O)N4CCCC4)n(CCSCCO)c3C[C@H]2CN1C(=O)c1ccccc1 -1.88

From PubChem BioAssay
